Reference: PubChem BioAssay AID1159580 (chemical genetic matrix, 2015)
Several values for one entry are separate records, joined by “and”; a condition that tells them apart may be missing. Equal values may be shown once. Screen size: about 5,500 compounds; about 2,000 (36%) were called active. Inconclusive results (about 18%) are left out. No stated cut-off is given here; in the data, active means normalized growth mostly below about 0.91 (no sharp cut-off); inconclusive means no clear call, values can overlap the other calls; inactive means mostly above about 0.92. This is one part of the list.

Assay: chemical genetic growth profiling, strain panel (AID 1159580);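 further: tested at 20 µM; growth read once vehicle control cultures reached saturation at 30 °C; 1 = growth at the plate median or of vehicle wells; lower values mean less growth of the strain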
Conditions: S. cerevisiae deletion strains, growth OD

Measured: normalized growth

Cc1cc(C)cc(OCC2CNC(=O)O2)c1 (stereo unspecified)
inactive: locus YAL013W, strain DEP1, active compounds read low 1.01 | locus YAL021C, strain ccr4, active compounds read low 0.995 | locus YAL026C, strain drs2, active compounds read low 0.977 | locus YAL030W, strain snc1, active compounds read low 0.984 | locus YBL061C, strain skt5, active compounds read low 0.97 | locus YBR009C, strain hhf1, active compounds read low 0.985 | locus YBR021W, strain FUR4, active compounds read low 1.02 | locus YBR023C, strain chs3, active compounds read low 0.972 | locus YBR171W, strain sec66, active compounds read low 0.963 | locus YBR229C, strain ROT2, active compounds read low 1 | locus YBR231C, strain swc5, active compounds read low 0.992 | locus YBR279W, strain paf1, active compounds read low 0.969 | locus YCL011C, strain gbp2, active compounds read low 0.977 | locus YCL016C, strain dcc1, active compounds read low 0.979 | locus YCL029C, strain bik1, active compounds read low 1.01 | locus YCL061C, strain MRC1, active compounds read low 0.973 | locus YCL069W, strain vba3, active compounds read low 0.975 | locus YCR088W, strain abp1, active compounds read low 0.977 | locus YDL005C, strain med2, active compounds read low 0.97 | locus YDL035C, strain GPR1, active compounds read low 1.02 | locus YDL040C, strain nat1, active compounds read low 0.972 | locus YDL074C, strain BRE1, active compounds read low 1.03 | locus YDL101C, strain DUN1, active compounds read low 1.02 | locus YDL134C, strain PPH21, active compounds read low 1.02 | locus YDL185W, strain tfp1, active compounds read low 1.02 | locus YDL192W, strain arf1, active compounds read low 1.01 | locus YDR001C, strain nth1, active compounds read low 0.979 | locus YDR069C, strain doa4, active compounds read low 0.986 | locus YDR101C, strain arx1, active compounds read low 1.01 | locus YDR137W, strain rgp1, active compounds read low 0.92 | locus YDR150W, strain NUM1, active compounds read low 1.02 | locus YDR159W, strain sac3, active compounds read low 0.986 | locus YDR162C, strain NBP2, active compounds read low 1.03 | locus YDR195W, strain ref2 0.97 | locus YDR297W, strain sur2, active compounds read low 0.976 | locus YDR318W, strain mcm21, active compounds read low 1.02 | locus YDR334W, strain swr1, active compounds read low 0.966 | locus YDR335W, strain msn5, active compounds read low 0.971 | locus YDR388W, active compounds read low 1.01 | locus YDR392W, strain spt3, active compounds read low 0.983 | locus YDR502C, strain sam2, active compounds read low 1.02 | locus YEL003W, strain gim4, active compounds read low 0.981 | locus YEL037C, strain rad23, active compounds read low 0.979 | locus YEL061C, strain CIN8 (second series), active compounds read low 0.966 | locus YEL061C, strain CIN8, active compounds read low 1 | locus YER015W, strain faa2, active compounds read low 0.982 | locus YER016W, strain bim1, active compounds read low 0.983 | locus YER110C, active compounds read low 1.01 | locus YER111C, strain swi4, active compounds read low 0.971 | locus YER155C, strain BEM2 (second series), active compounds read low 0.972 | locus YER155C, strain BEM2, active compounds read low 1.02 | locus YER167W, strain BCK2, active compounds read low 1.02 | locus YGL078C, strain dbp3, active compounds read low 1.01 | locus YGL086W, strain mad1, active compounds read low 1.01 | locus YGL167C, strain pmr1, active compounds read low 0.971 | locus YGL173C, strain kem1, active compounds read low 0.966 | locus YGL227W, strain vid30, active compounds read low 0.972 | locus YGL240W, strain doc1, active compounds read low 0.976 | locus YGL248W, strain PDE1, active compounds read low 1.01 | locus YGL253W, strain hxk2, active compounds read low 0.97 | locus YGR078C, strain PAC10, active compounds read low 1.01 | locus YGR135W, strain pre9, active compounds read low 0.998 | locus YGR229C, strain SMI1, active compounds read low 1.02 | locus YGR252W, strain gcn5, active compounds read low 1 | locus YHR013C, strain ard1, active compounds read low 0.928 | locus YHR027C, strain rpn1, active compounds read low 0.964 | locus YHR030C, strain SLT2, active compounds read low 1.01 and 1.04 | locus YHR079C, strain IRE1 (second series), active compounds read low 1.02 | locus YHR079C, strain IRE1, active compounds read low 1.05 | locus YHR094C, strain hxt1, active compounds read low 1.02 | locus YHR129C, strain ARP1, active compounds read low 1.02 | locus YHR142W, strain chs7, active compounds read low 0.968 | locus YHR200W, strain rpn10, active compounds read low 1.02 | locus YIL066C, strain RNR3, active compounds read low 1.02 | locus YIL073C, strain SPO22, active compounds read low 1.03 | locus YIL125W, strain kgd1, active compounds read low 1.01 | locus YIR030C, strain dcg1, active compounds read low 1.02 | locus YJL092W, strain hpr5, active compounds read low 0.972 | locus YJL095W, strain BCK1 (second series), active compounds read low 0.971 | locus YJL095W, strain BCK1, active compounds read low 1.01 and 1.02 | locus YJL115W, strain asf1, active compounds read low 0.965 | locus YJL129C, strain trk1, active compounds read low 0.974 | locus YJL134W, strain LCB3, active compounds read low 1.02 | locus YJL154C, strain vps35, active compounds read low 0.973 | locus YJL164C, strain tpk1, active compounds read low 0.98 | locus YJL166W, strain qcr8, active compounds read low 0.981 | locus YJL168C, strain set2, active compounds read low 1.02 | locus YJL187C, strain SWE1 (second series), active compounds read low 1.01 | locus YJL187C, strain SWE1, active compounds read low 0.982 | locus YJR043C, strain POL32, active compounds read low 1.02 | locus YJR066W, strain TOR1, active compounds read low 0.99
